The panel holds about 83,000 compounds, 20% with a hit somewhere; the sample as a whole holds those more often.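 Each cell line was grown in a 96-well plate and treated with one concentration of compound for 48 hours. Values below 10 were considered active.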 The source made the active and inactive calls.

The subject of the assay is MDA-MB-468 breast. The experiment in a line: NCI-60 one-dose screen, 48 h (100 = growth as untreated, 0 = no growth, -100 = all killed). As to conditions: 10 µM unless noted.
In the case of `CC1(C)C2CC1C1(/C=N\Nc3ccccc3)C(C2)C(C#N)(C#N)C1(C#N)C#N` (centres undefined), the growth was 94.8% (inactive). With `O=C1C=CC(=O)N1c1ccccn1`, the growth is 114% (inactive). As for `CC(=O)OCC(=O)C1(O)C(C)CC2C3C=C(C)C4=Cc5c(cnn5-c5ccccc5)CC4(C)C3C(O)CC21C` (centres undefined), the figure is -10.9% (active); as for `O=Cc1ccc(F)cc1`, 91% (inactive).

The values are drawn from PubChem BioAssay (NCI).
